Compound activity: PubChem, National Center for Advancing Translational Sciences (NCATS)
SMN2 splice enh – SMN2 splice variant enhancement; HEK293 SMN2-luciferase splicing reporter, luminescence, 30-36 h; Potency, µM (highest dose often 46.1 µM), actives largely listed as activators; 210,000 compounds, 2.8% hits; further: nearly all actives have a fitted effect of over 55% in size
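HEK293 cells carry an SMN2 […]–luciferase reporter in which exon 7 inclusion puts luciferase in frame. Cells were plated 10-12 h before compound addition, then incubated 30-36 h at 37C. ONE-Glo luminescence was read; sodium butyrate at 4.5 mM final served as control.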
ELG1 genotox – genotoxicity induction in ELG1-luciferase HEK293T cells; HEK293T ELG1-luciferase reporter, luminescence, 16 h; Potency, µM (highest dose often 46 µM), usual class: activators; 330,000 compounds, 1.3% hits; AID 504466; further: nearly all actives have a fitted effect of over 60% in size
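After overnight (16 hr) compound treatment at 37 °C, ELG1-luciferase HEK293T cells were lysed with ONE-Glo; luminescence quantified 30 min later at room temperature.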
NPC1 promoter act – NPC1 promoter activation | Huh7 NPC1 promoter luciferase reporter, 24 h | Potency, µM (doses to about 9.22 µM), most hits filed as activators | 320,000 compounds, 2.4% hits; further: nearly all actives have a fitted effect of over 60% in size
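Cells: Huh7 expressing luciferase under the NPC1 promoter, 1500/well. Seeded 2 h, compound added, incubated 24 h at 37 °C. Luciferase reagent, 10 min ambient, then luminescence.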
ELG1 repair inh – ELG1-dependent DNA repair inhibition | 330,000 compounds, 2.3% hits | Potency, µM (series often up to 46.1 µM), hits mostly inhibitors | AID 504467 | HEK293T ELG1-luciferase reporter, luminescence, 16 h; DNA damage induced by 5-fluorouridine; further: nearly all actives have a fitted effect of over 55% in size
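DMSO vehicle served as the neutral condition. Each well held 2,000 cells given 5-fluorouridine plus compound; after 16 hr at 37 °C/5% CO2, ONE-Glo was added and luciferase measured 30 min later.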
Rab9 promoter act – activates the Rab9 promoter; Huh7 Rab9 promoter-luciferase reporter, luminescence, 24 h; AID 485297; 320,000 compounds, 2.8% hits; Potency, µM (top dose mostly 9.22 µM), usual class: activators; further: nearly all actives have a fitted effect of over 60% in size
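Stable Rab9-luc Huh7, 1500 cells/well, 2 h settle; cmpd in DMSO, 24 h, 37 °C/5% CO2; luciferase reagent 10 min RT; luminescence.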
FLuc counter – counter-screen for miR-21 project: firefly luciferase inhibitors or activators. AID 588342. 360,000 compounds, 6.9% hits. purified FLuc, Km substrates, luminescence inhibition. Potency, µM (doses to about 57.5 µM), usual class: inhibitors. P08659; further: nearly all actives have a fitted effect of over 55% in size
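Biochemical qHTS of compounds, final roughly 60 µM downward over six points, against 10 nM purified firefly luciferase using Km concentrations of substrates (10 uM D-luciferin, 10 uM ATP) in Tris acetate pH 7.5 buffer; luminescence output.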
ELG1 FLuc counter – luciferase inhibition in cell-free luciferin readout for ELG1 hits | 350 compounds, 3% hits | Potency, µM (highest dose often 46.1 µM), usual class: inhibitors | AID 624247 | shares compounds with ELG1 repair inh | cell-free firefly luciferase luminescence counter-screen, ViewLux
ELG1 Luc conf – confirmation of human ELG1-dependent DNA repair inhibitors. shares compounds with ELG1 repair inh. HEK293T ELG1-luciferase levels, luminescence; cells co-treated with 5-fluorouridine. Potency, µM (top dose mostly 46.1 µM), usual class: inhibitors. 670 compounds, 68% hits; further: nearly all actives have a fitted effect of over 55% in size
ELG1 MMS Luc – MMS-stimulated human ELG1 repair inhibition, confirmed. shares compounds with ELG1 repair inh. HEK293T luciferase-tagged ELG1 level, MMS stimulated. Potency, µM (titrated, usually from 46.1 µM), hits mostly inhibitors. 670 compounds, 53% hits; further: nearly all actives have a fitted effect of over 60% in size
ELG1 5-FU – confirmation of ELG1 repair inhibitors: viability with 5FU. 670 tested, under 10 active. Potency, µM (series often up to 46.1 µM), usual class: cytotoxic. AID 624250. shares compounds with ELG1 repair inh. cell viability with 5-FU, ELG1-dependent repair;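 further: ELG1-luc HEK293T cells cotreated with 5-fluorouridine at 10 µM final; viability measured 16 h after compound addition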
ELG1 MMS viab – confirmation of ELG1 repair inhibitors: viability with MMS; AID 624251; shares compounds with ELG1 repair inh; 670 compounds, 33% hits; Cell viability with MMS, ELG1-dependent DNA repair; Potency, µM (highest dose often 46.1 µM), actives largely listed as cytotoxic;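 further: ELG1-luc HEK293T cells co-treated with 10 µM MMS; viability read 16 h after compound addition; nearly all actives have a fitted effect of over 60% in size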
Cell viab unstim – unstimulated viability counter-screen for ELG1 repair hits | shares compounds with ELG1 repair inh | cell viability counter-screen, unstimulated, luminescence | Potency, µM (highest dose often 45.9 µM), actives largely listed as cytotoxic | 900 compounds, 8% hits | AID 624252;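 further: compound exposure lasted 16 hours before reading; nearly all actives have a fitted effect of over 55% in size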
FLuc biochem – counter-screen for ELG1 repair inhibitors: firefly luciferase inhibition | Potency, µM (highest dose often 57.5 µM), usual class: inhibitors | AID 624253 | 350 compounds, 10% hits | purified firefly luciferase, luminescence counter-screen | shares compounds with ELG1 repair inh
A number is an active result. Sampled rows, rich in hits. Any-hit rate of the full collection: about 9.4%. The call rests on the fitted dose curve; in most records, active means well fitted curve in the direction sought with a large enough effect; inconclusive means small, poorly fitted or top-dose-only effect, or another doubt; inactive means no such curve, though single readings can be large; an effect the other way counts as inactive or inconclusive.

For CCn1c(COc2cccc(C)c2)nc2ccccc21 the results were SMN2 splice enh inactive, ELG1 genotox inactive, NPC1 promoter act inactive, ELG1 repair inh inactive, Rab9 promoter act inactive and FLuc counter inconclusive.
Screening CC(=O)Nc1cccc(-c2cnc(N)c(C(=O)c3cccnc3)n2)c1 returned ELG1 genotox inactive, ELG1 repair inh 0.461µM, ELG1 FLuc counter inconclusive, ELG1 Luc conf 0.792µM, ELG1 MMS Luc 2.81µM, ELG1 5-FU inactive, ELG1 MMS viab inconclusive, Cell viab unstim inconclusive and FLuc biochem inactive.
CCN(CC)S(=O)(=O)c1ccc2c(c1)c(=O)c(C(=O)N1CCN(c3cccc(C)c3)C(C)C1)cn2C (centres undefined) was read as SMN2 splice enh inactive and FLuc counter inactive.
Screening CCOc1cc(/C=N/Nc2cc(C)nc(-n3nc(C)cc3C)n2)ccc1O returned ELG1 genotox inactive, NPC1 promoter act inactive, ELG1 repair inh 2.59µM, Rab9 promoter act inactive, FLuc counter inactive, ELG1 Luc conf 6.28µM, ELG1 MMS Luc inconclusive, ELG1 5-FU inconclusive, ELG1 MMS viab inconclusive and Cell viab unstim inconclusive.
